Of roughly 7,900 targets only a part is listed; those with a hit were picked by preference. About 0.6% of all pairs of compound and target were hits. A number with no mark means an inactive call.
How the values were obtained:
Assay in all cases: log2 fold change, soluble protein after heating vs DMSO (PISA); higher = thermal stabilisation; K562 cells, 10 uM, 30 min; active = over 0.2 and 3.5 SD of the protein, either way, in both replicates (recomputed)
[1] = compound: COC1=CC=C(C=C1)CN2C=CC3=C2C=C(C=C3)C(=O)NO
Procedure, shortened: (§1)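 K562 cells at 2×10^6 cells/mL were exposed to 10 μM compound for 30 min, then aliquots were heated for 3 min across 48°C-58°C, pooled, and extracted in PBS containing 0.5% NP-40 at 4°C. The supernatant after 21,000xg for 90 min was taken as soluble protein and measured by TMTpro 16plex LC-MS/MS with channel sums equalised. Thermal stability is reported relative to control samples, with values from duplicates. Fold changes are given on a log2 scale.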

filanesib = compound: CON(C)C(=O)N1N=C(c2cc(F)ccc2F)S[C@@]1(CCCN)c1ccccc1 [filanesib]
Procedure, shortened: as §1

zotarolimus = compound: CO[C@H]1C[C@@H]2CC[C@@H](C)[C@@](O)(O2)C(=O)C(=O)N2CCCC[C@H]2C(=O)O[C@H]([C@H](C)C[C@@H]2CC[C@H](n3cnnn3)[C@H](OC)C2)CC(=O)[C@H](C)/C=C(\C)[C@@H](O)[C@@H](OC)C(=O)[C@H](C)C[C@H](C)/C=C/C=C/C=C/1C [zotarolimus]
Procedure, shortened: as §1

idasanutlin = compound: COc1cc(C(=O)O)ccc1NC(=O)[C@@H]1N[C@@H](CC(C)(C)C)[C@](C#N)(c2ccc(Cl)cc2F)[C@H]1c1cccc(Cl)c1F [idasanutlin]
Procedure, shortened: as §1

alisertib = compound: COc1cc(Nc2ncc3c(n2)-c2ccc(Cl)cc2C(c2c(F)cccc2OC)=NC3)ccc1C(=O)O [alisertib]
Procedure, shortened: as §1

[2] = compound: COc1cc2nc(-c3cc(F)ccc3O)nc(N[C@@H]3CNC[C@H]3C(C)(C)O)c2cc1OC
Procedure, shortened: as §1

gefitinib = compound: COc1cc2ncnc(Nc3ccc(F)c(Cl)c3)c2cc1OCCCN1CCOCC1 [gefitinib]
Procedure, shortened: as §1

[3] = compound: COc1cccc2cc(-c3nc([C@H]4CC[C@H](C(=O)O)CC4)n4ncnc(N)c34)[nH]c12
Procedure, shortened: as §1

lapatinib = compound: CS(=O)(=O)CCNCc1ccc(-c2ccc3ncnc(Nc4ccc(OCc5cccc(F)c5)c(Cl)c4)c3c2)o1 [lapatinib]
Procedure, shortened: as §1

pictilisib = compound: CS(=O)(=O)N1CCN(Cc2cc3nc(-c4cccc5[nH]ncc45)nc(N4CCOCC4)c3s2)CC1 [pictilisib]
Procedure, shortened: as §1

Sequence of UniProt Q5T6V5 (Q5T6V5 whole entry, looked up): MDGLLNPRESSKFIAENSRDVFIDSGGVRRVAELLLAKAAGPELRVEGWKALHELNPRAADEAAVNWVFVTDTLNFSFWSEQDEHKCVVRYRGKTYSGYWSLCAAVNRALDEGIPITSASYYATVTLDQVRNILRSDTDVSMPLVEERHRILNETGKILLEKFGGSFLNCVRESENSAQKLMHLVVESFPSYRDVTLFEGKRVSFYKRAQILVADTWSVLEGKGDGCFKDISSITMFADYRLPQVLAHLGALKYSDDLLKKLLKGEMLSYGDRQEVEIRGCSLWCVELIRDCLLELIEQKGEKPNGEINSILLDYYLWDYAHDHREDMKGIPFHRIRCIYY
Sequence of UniProt O14757 (O14757 whole entry, looked up): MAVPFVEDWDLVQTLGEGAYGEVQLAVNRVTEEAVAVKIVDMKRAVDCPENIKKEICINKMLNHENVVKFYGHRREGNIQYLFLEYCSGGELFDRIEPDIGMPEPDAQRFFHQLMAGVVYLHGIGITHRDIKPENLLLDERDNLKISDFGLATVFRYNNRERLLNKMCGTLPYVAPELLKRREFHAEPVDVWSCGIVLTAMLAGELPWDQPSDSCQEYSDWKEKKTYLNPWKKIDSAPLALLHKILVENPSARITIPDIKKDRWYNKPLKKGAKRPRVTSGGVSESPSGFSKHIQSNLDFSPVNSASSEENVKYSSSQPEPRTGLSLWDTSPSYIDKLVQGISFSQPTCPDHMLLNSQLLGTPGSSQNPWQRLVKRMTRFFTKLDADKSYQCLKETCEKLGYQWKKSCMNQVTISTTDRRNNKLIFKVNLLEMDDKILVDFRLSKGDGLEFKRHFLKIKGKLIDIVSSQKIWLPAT
Sequence of UniProt P55060 (P55060 whole entry, looked up): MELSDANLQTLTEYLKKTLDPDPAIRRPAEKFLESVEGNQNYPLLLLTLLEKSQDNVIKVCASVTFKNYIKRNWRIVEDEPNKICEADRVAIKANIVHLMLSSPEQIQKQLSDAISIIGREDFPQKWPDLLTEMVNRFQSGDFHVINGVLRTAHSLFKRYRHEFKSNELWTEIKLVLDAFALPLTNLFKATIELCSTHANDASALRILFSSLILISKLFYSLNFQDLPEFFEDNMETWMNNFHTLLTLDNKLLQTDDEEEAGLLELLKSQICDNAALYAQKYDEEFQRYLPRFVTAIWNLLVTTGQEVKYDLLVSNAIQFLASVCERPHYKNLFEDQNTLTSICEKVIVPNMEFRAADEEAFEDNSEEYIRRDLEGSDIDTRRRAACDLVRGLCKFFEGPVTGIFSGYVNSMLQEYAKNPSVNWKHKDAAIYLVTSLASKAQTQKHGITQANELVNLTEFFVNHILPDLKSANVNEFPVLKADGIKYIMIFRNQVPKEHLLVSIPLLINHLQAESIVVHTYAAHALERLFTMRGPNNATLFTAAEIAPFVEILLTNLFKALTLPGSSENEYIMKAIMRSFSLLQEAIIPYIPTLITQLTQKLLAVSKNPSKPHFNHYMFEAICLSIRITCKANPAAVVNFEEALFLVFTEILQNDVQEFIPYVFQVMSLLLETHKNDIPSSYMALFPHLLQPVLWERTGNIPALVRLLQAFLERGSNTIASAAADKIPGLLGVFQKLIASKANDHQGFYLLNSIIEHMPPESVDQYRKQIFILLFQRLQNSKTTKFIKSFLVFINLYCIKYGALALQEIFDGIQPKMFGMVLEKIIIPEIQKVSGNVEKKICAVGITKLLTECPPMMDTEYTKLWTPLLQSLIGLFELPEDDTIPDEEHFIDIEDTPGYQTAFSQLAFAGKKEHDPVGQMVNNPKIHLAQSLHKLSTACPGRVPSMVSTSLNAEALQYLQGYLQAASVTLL
Sequence of UniProt Q9NPF2 (Q9NPF2 whole entry, looked up): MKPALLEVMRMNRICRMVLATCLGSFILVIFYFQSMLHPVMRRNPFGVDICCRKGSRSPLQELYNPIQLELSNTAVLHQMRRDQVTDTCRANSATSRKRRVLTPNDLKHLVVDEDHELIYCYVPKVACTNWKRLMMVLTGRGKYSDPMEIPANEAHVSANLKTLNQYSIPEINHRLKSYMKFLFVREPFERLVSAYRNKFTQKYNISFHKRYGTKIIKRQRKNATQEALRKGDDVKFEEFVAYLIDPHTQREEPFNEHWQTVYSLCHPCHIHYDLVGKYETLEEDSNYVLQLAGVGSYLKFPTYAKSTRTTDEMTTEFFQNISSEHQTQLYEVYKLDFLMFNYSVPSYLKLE
Sequence of UniProt P67870 (P67870 whole entry, looked up): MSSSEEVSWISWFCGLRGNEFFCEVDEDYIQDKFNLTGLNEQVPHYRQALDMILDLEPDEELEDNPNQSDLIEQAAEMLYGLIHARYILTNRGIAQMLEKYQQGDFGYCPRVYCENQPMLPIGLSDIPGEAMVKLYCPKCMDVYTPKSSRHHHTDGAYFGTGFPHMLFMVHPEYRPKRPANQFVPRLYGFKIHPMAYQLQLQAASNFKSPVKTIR
Sequence of UniProt P12277 (P12277 whole entry, looked up): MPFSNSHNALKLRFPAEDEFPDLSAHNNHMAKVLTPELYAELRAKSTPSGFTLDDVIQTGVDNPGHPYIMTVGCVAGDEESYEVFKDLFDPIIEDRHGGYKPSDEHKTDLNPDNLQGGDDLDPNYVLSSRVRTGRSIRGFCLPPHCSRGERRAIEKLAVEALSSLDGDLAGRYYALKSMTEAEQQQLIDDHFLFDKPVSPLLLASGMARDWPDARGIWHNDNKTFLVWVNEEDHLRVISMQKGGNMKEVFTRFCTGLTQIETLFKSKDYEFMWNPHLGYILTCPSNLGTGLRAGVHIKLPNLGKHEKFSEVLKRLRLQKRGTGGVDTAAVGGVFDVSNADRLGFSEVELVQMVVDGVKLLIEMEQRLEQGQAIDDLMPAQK
Sequence of UniProt O75390 (O75390 whole entry, looked up): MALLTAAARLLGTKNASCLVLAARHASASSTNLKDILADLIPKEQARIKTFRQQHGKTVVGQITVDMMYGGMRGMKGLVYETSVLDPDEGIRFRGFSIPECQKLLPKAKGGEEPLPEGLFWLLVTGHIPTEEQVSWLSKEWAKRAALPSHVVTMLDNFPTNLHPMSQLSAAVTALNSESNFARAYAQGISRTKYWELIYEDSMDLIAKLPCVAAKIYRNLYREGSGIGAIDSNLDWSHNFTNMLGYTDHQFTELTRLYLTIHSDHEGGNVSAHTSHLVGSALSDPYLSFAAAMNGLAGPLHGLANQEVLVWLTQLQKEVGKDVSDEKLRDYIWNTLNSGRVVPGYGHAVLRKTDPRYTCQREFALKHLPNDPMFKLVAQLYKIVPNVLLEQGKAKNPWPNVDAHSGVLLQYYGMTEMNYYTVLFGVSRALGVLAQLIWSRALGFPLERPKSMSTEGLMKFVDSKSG
Sequence of UniProt Q69YH5 (Q69YH5 whole entry, looked up): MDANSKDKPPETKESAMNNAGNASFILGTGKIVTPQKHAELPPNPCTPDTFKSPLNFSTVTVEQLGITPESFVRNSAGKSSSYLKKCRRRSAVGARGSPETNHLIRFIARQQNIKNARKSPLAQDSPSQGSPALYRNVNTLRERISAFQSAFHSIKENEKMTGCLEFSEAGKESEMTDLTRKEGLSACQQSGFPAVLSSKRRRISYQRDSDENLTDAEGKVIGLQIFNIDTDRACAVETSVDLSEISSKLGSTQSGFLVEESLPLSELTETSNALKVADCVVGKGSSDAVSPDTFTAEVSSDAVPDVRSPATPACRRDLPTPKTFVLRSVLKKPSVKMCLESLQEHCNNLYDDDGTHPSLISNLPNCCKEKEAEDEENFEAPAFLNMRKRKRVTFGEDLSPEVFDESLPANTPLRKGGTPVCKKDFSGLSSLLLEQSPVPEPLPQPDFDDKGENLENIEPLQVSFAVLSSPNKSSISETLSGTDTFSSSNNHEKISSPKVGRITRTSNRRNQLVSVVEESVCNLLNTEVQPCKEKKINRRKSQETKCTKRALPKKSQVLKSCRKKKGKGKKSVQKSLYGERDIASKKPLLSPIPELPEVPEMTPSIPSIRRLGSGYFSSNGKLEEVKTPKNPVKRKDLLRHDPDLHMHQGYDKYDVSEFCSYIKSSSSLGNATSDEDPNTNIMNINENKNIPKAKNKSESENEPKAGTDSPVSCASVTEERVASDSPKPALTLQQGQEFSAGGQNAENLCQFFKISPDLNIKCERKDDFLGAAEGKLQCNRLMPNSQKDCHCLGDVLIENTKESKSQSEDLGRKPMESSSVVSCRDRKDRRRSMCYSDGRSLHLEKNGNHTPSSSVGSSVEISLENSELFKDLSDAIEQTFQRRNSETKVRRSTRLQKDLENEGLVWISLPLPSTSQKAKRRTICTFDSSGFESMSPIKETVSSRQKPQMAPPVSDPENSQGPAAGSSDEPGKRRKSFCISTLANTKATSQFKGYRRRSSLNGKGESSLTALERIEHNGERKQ
Sequence of UniProt O15234 (O15234 whole entry, looked up): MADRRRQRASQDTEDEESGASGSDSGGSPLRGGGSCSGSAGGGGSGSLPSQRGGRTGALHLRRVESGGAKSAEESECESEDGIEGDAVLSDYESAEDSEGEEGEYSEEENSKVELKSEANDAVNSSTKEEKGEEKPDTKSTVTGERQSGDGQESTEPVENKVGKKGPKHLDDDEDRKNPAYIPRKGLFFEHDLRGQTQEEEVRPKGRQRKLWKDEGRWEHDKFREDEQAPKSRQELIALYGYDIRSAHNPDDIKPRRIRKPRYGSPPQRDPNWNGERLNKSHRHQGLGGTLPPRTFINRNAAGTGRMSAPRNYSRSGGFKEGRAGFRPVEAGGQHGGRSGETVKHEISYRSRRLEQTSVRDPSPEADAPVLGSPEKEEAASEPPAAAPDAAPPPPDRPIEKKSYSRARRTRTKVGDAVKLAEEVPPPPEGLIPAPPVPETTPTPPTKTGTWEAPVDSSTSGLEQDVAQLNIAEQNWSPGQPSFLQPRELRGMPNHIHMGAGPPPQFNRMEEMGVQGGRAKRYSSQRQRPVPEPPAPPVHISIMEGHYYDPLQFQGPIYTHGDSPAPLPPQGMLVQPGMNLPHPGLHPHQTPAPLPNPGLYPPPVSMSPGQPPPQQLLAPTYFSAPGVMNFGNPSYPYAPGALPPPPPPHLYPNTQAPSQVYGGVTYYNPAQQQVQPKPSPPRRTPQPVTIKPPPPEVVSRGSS

Target | log2 fold change [1] | log2 fold change (filanesib) | log2 fold change (zotarolimus) | log2 fold change (idasanutlin) | log2 fold change (alisertib) | log2 fold change [2] | log2 fold change (gefitinib) | log2 fold change [3] | log2 fold change (lapatinib) | log2 fold change (pictilisib)
COX6B1 (UniProt P14854) | -0.08 | 0.003 | 0.012 | 0 | 0.007 | 0.045 | 0.036 | 0.019 | -0.026 | 0.002
CHCHD1 (UniProt Q96BP2) | 0.037 | -0.017 | -0.001 | 0.082 | -0.077 | -0.198 | -0.042 | 0.161 | -0.055 | -0.193
C9orf64 (UniProt Q5T6V5) | 0.07 | -0.091 | 0.038 | -0.062 | 0.078 | -0.079 | -0.062 | -0.022 | 0.043 | -0.055
CKB (UniProt P12277) | -0.031 | -0.097 | 0.061 | -0.047 | -0.093 | -0.007 | 0.002 | 0.01 | 0.016 | 0.022
C19orf53 (UniProt Q9UNZ5) | -0.225 | 0.375 | 0.042 | 0.209 | -0.086 | -0.067 | -0.045 | -0.167 | 0.184 | -0.073
CHEK1 (UniProt O14757) | 0.005 | -0.025 | -0.029 | -0.041 | -0.041 | -0.805 (active) | -0.06 | 0.055 | -0.007 | 0.016
CHD4 isoform 2 (UniProt Q14839) | 0.04 | 0.079 | 0.019 | 0.045 | 0 | -0.099 | 0.055 | -0.097 | 0.013 | -0.028
CDCA2 (UniProt Q69YH5) | 0.278 | -0.036 | -0.04 | 0.018 | 0.585 | -0.079 | 0.109 | -0.011 | 0.204 | -0.127
CHST11 (UniProt Q9NPF2) | 0.153 | 0.016 | 0.061 | -0.016 | -0.248 | -0.19 | -0.013 | 0.012 | 0.297 | -0.025
CS (UniProt O75390) | 0.012 | -0.172 | 0.011 | -0.033 | -0.013 | -0.139 | 0.041 | 0.059 | -0.027 | 0.099
CCDC9 (UniProt Q9Y3X0) | 0.057 | 0.021 | -0.11 | 0.018 | -0.035 | 0.02 | -0.078 | -0.021 | 0.003 | -0.015
CPSF3 (UniProt Q9UKF6) | -0.063 | 0.033 | 0.011 | -0.007 | -0.067 | -0.021 | 0 | -0.012 | 0.009 | -0.025
CD63 (UniProt P08962) | -0.053 | -0.336 (active) | -0.01 | -0.051 | -0.069 | -0.031 | -0.076 | 0.096 | -0.002 | 0.032
CDAN1 (UniProt Q8IWY9) | -0.032 | -0.017 | 0.008 | -0.088 | -0.041 | -0.044 | -0.034 | 0.185 | 0.005 | 0.011
CDC42EP1 (UniProt Q00587) | -0.139 | -0.07 | 0.014 | 0 | 0 | -0.492 (active) | 0.087 | -0.057 | -0.015 | -0.143
CNOT1 (UniProt A5YKK6) | 0.002 | -0.019 | 0.02 | -0.032 | -0.022 | 0.053 | -0.021 | -0.031 | 0.02 | -0.046

Target | log2 fold change [1] | log2 fold change (filanesib) | log2 fold change (zotarolimus) | log2 fold change (idasanutlin) | log2 fold change (alisertib) | log2 fold change [2] | log2 fold change (gefitinib) | log2 fold change [3] | log2 fold change (lapatinib) | log2 fold change (pictilisib)
CSNK2B (UniProt P67870) | 0.113 | -0.006 | -0.002 | -0.026 | -0.013 | -0.196 | -0.013 | 0.028 | 0.04 | 0.079
CASP10 isoform 4 (UniProt Q92851) | 0.012 | 0.078 | 0.062 | -0.049 | 0.009 | -0.089 | -0.036 | -0.128 | -0.047 | 0.079
CDKN1B (UniProt P46527) | 0.085 | -0.02 | -0.007 | -0.033 | 0.068 | 0.104 | 0.124 | -0.076 | -0.03 | -0.02
CHP1 (UniProt Q99653) | 0.039 | -0.044 | 0.058 | -0.084 | -0.144 | 0.129 | 0.026 | -0.02 | -0.054 | 0.053
CALB1 (UniProt P05937) | 0.029 | -0.192 | 0.006 | -0.024 | -0.022 | -0.071 | -0.024 | 0.015 | 0.013 | 0.027
CDC37L1 (UniProt Q7L3B6) | -0.027 | 0.047 | -0.057 | -0.031 | -0.009 | -0.106 | 0.029 | -0.037 | 0.034 | -0.051
CNDP2 (UniProt Q96KP4) | -0.171 | -0.145 | 0.041 | -0.024 | -0.049 | -0.001 | -0.008 | 0.027 | 0.017 | 0.021
CASC3 (UniProt O15234) | 0 | 0.17 | -0.105 | 0.038 | -0.051 | 0.16 | 0 | -0.105 | -0.077 | -0.066
CD55 isoform 7 (UniProt P08174) | -0.115 | 0.086 | 0.001 | 0.038 | -0.144 | 0.012 | 0.104 | -0.136 | 0.031 | 0.005
CSE1L (UniProt P55060) | 0.024 | -0.1 | 0.027 | -0.135 | -0.059 | 0.005 | -0.018 | -0.019 | -0.036 | -0.015
CBX5 (UniProt P45973) | 0.119 | -0.046 | 0.029 | -0.014 | -0.062 | 0.003 | 0.024 | 0.022 | 0.019 | 0.106
CASP3 (UniProt P42574) | 0.004 | -0.002 | 0.029 | 0.072 | -0.103 | 0.025 | 0.002 | -0.018 | 0.017 | 0.006
CAMSAP1 isoform 3 (UniProt Q5T5Y3) | 0.011 | -0.015 | 0.045 | 0.091 | 0.039 | 0.169 | -0.034 | 0.056 | 0.095 | 0.118
CDK5RAP3 isoform 4 (UniProt Q96JB5) | -0.008 | -0.085 | 0.026 | -0.091 | -0.001 | 0.075 | 0.024 | 0.004 | -0.034 | -0.015
CRKL (UniProt P46109) | 0.006 | 0.002 | 0.007 | 0.022 | -0.036 | 0.021 | 0 | 0.102 | -0.012 | 0.057
CDK1 (UniProt P06493) | 0.04 | 0.024 | 0.007 | 0.02 | -0.083 | -0.036 | 0.009 | 0.017 | 0.008 | -0.002
